About 83,000 compounds went through this panel and 20% of them were active in at least one assay; those are over-represented in the sample as a whole.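 Single-concentration screen, 48 h exposure, 96-well plates. Endpoint: percent growth. Below 10 = active.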 A number with no mark means an inactive call. Calls of active or inactive are those of the source.
The molecules below were run on SR leukemia (assay: NCI-60 one-dose screen, 48 h (100 = growth as untreated, 0 = no growth, -100 = all killed)). Settings: 10 µM unless noted.

Row | Compound | growth
1 | O=C(NNC(=O)N1c2ccccc2C=Cc2ccccc21)c1ccc2ccccc2c1 | 87.2%
2 | CCOC(=O)C1C(=O)C=C(c2ccc(OC)cc2)CC1c1sc(N(C)Cc2ccccc2)nc1Cl (centres undefined) | 81%
3 | CCc1cnc(=S)n(-c2ccccc2)c1 | 99.6%
4 | CCN(CC)c1ccc2[nH]c3c(C(N)=O)cc(=O)c(=O)c=3oc2c1 | 5.09% (active)
5 | CC1(C)C(=O)/C(=C\c2ccc(C(F)(F)F)cc2)C[C@]2(C)[C@H]3CC[C@@H]4[C@H]5[C@H](C(=O)/C=C/c6ccc(C(F)(F)F)cc6)CC[C@]5(CO)CC[C@@]4(C)[C@]3(C)CC[C@@H]12 | 82.2%
6 | O=[N+]([O-])c1ccc(Sc2ncccn2)c([N+](=O)[O-])c1 | -20.3% (active)
7 | CC(C)(C)OC(=O)NC(CSCc1ccccc1)C(=O)ON1C(=O)CCC1=O (centres undefined) | 78.4%
8 | C/C(=C\c1ccc(OCC(=O)O)c(Cl)c1Cl)[N+](=O)[O-] | 72.1%
9 | CC(C)CC1NC(C)(C)CO1 (centres undefined) | 124%
10 | CC(NNC(C)c1ccccc1)c1ccccc1 (centres undefined) | 91.9%
11 | CC(C)(C)n1cc(-c2ccnc(NCCCNS(=O)(=O)c3ccc(C(F)(F)F)cc3)c2)c(-c2cccc(O)c2)n1 | -7.63% (active)
12 | CC(C)(C)n1cc(-c2ccnc(NCCCNS(=O)(=O)c3ccc(Br)cc3)c2)c(-c2cccc(O)c2)n1 | -16% (active)
13 | Cn1cc(-c2cnc3ccc(NC(=O)Nc4ccc(F)c(Br)c4)cc3n2)cn1 | 34%
14 | CC(C)(C)c1[nH]nc2c1C(c1cc3ccccc3[nH]c1=O)Nc1cc(C(=O)Nc3ccc(Cl)cc3)ccc1N2 (centres undefined) | 65.4%
15 | O=C([O][Sn]([O]C(=O)c1ccccn1)([c]1ccccc1)[c]1ccccc1)c1ccccn1 | 47.6%
16 | CC(C)(C)N1CCC1C(N)=O (centres undefined) | 115%
17 | CC(C)(C)n1cc(-c2ccnc(NCCCNS(=O)(=O)c3ccc(Cl)cc3)c2)c(-c2cccc(O)c2)n1 | -34.5% (active)
18 | O=C(Nc1ccc(NCCN2CCOCC2)nc1)c1ccc([N+](=O)[O-])cc1 | 113%
19 | COc1cc(-c2ncn(/C=C\C(=O)OC(C)C)n2)cc(C(F)(F)F)c1 | 2.46% (active)
20 | O=C(NNC(=O)N1c2ccccc2C=Cc2ccccc21)c1ccccc1 | 96.6%

Row | Compound | growth
21 | CC(C)(C)n1cc(-c2ccnc(NCCNS(=O)(=O)c3ccc(Cl)cc3)c2)c(-c2cccc(O)c2)n1 | 24.9%
22 | Clc1ccccc1-c1nc2ccccc2[nH]1 | 116%
23 | CC(C)(C)n1cc(-c2ccnc(NCCNS(=O)(=O)c3ccc(C(F)(F)F)cc3)c2)c(-c2cccc(O)c2)n1 | 8.04% (active)
24 | CC(=O)Oc1csc(N(C(C)=O)c2cc(C(=O)O)cc(C(=O)O)c2)n1 | 114%
25 | COc1ccncc1S(=O)(=O)NC(=O)Nc1ccc(Cl)c(Cl)c1 | 74.8%
26 | COc1ccc(-c2nc(/C=N/Nc3cc(C)nc4ccc(Cl)cc34)c(C)o2)cc1 | -5.37% (active)
27 | COc1ccc(C(=O)N2NC(=O)/C(=C/c3ccccc3F)N=C2c2ccccc2)cc1 | 104%
28 | CCOC(=O)CC(=O)OC | 76.7%
29 | CN1C=CN(Cc2ccc(-c3ccccn3)nc2)[CH-]1.CN1C=CN(Cc2ccc(-c3ccccn3)nc2)[CH-]1.[Au+3] | 16.8%
30 | COc1cccc(/C=C2\Oc3cc(OCCCN4CCCC4)ccc3C2=O)c1OC | 70.8%
31 | O=C1C(Cl)=C(Nc2ccccn2)C(=O)c2ccccc21 | 81.4%
32 | Cc1ccc2[nH]c(=O)c3c(c2c1)Oc1ncn2nc(-c4ccco4)nc2c1C3c1ccc(Cl)cc1 (centres undefined) | 106%
33 | COc1ccc(C2CC(c3ccc(OC)cc3OC)=NN2c2ccc(S(N)(=O)=O)cc2)cc1 (centres undefined) | 70.2%
34 | c1ccc(-c2nnc(-c3ccccn3)s2)nc1 | 96.7%
35 | Clc1cc2c(nn1)Nc1ccccc1S2 | 77.2%
36 | O=[N+]([O-])c1cc(S(=O)(=O)Oc2ccccc2)ccc1Cl | 1.34% (active)
37 | COc1cc(/C=N\NC(=O)CN2CCN(c3cc4c(cc3F)c(=O)c(C(=O)N/N=C/c3cc(OC)c(OC)c(OC)c3)cn4C3CC3)CC2)cc(OC)c1OC | 2.97% (active)
38 | NC1=C(/C(N)=N/O)C(c2ccccc2)c2ccc3ccccc3c2O1 (centres undefined) | 34.9%
39 | OCc1ncc(-c2ccccc2)s1 | 107%
